Experimental data as given in the supplement of paper PMC4466140.

Tests used:
Assay in all cases: SPOT peptide array binding signal intensity (averaged, normalized) (arbitrary units (background-subtracted, floor 0; scale differs between SH3 domains)); higher = stronger binding of the SH3 domain to the peptide
[1] = biological target: AgAbp1
How it was run: (§1)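 To measure binding, SH3 domains from four yeast species were fused to GST, expressed in E. coli BL21(DE3) and purified on glutathione Sepharose. Each domain was incubated at 10 μg/ml overnight at 4°C on cellulose membranes with synthetic 15-mer peptides whose cysteines were replaced by serines. Anti-GST antibody, an HRP anti-mouse secondary and luminol were used for detection, and images were quantified with Genespotter. Reported binding signal is normalized, background-subtracted spot intensity averaged over replicates, in arbitrary units that differ between domains.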

[2] = biological target: AgBbc1
How it was run: as §1

[3] = biological target: AgBem1-D1
How it was run: as §1

[4] = biological target: AgBzz1-D1
How it was run: as §1

[5] = biological target: AgBzz1-D2
How it was run: as §1

[6] = biological target: AgCyk3
How it was run: as §1

[7] = biological target: AgFus1
How it was run: as §1

[8] = biological target: AgHof1
How it was run: as §1

[9] = biological target: AgHse1
How it was run: as §1

[10] = biological target: AgLsb1
How it was run: as §1

[11] = biological target: AgLsb4
How it was run: as §1

[12] = biological target: AgMyo5
How it was run: as §1

[13] = biological target: AgNbp2
How it was run: as §1

[14] = biological target: AgRvs167
How it was run: as §1

[15] = biological target: AgSho1
How it was run: as §1

[16] = biological target: AgSla1-D1-D2
How it was run: as §1

[17] = biological target: AgSla1-D3
How it was run: as §1

[18] = biological target: CaAbp1-D1
How it was run: as §1

[19] = biological target: CaAbp1-D2
How it was run: as §1

[20] = biological target: CaBbc1
How it was run: as §1

[21] = biological target: CaBem1-D1
How it was run: as §1

[22] = biological target: CaBzz1-D1
How it was run: as §1

[23] = biological target: CaBzz1-D2
How it was run: as §1

[24] = biological target: CaCyk3
How it was run: as §1

[25] = biological target: CaFus1
How it was run: as §1

[26] = biological target: CaHof1
How it was run: as §1

[27] = biological target: CaHse1
How it was run: as §1

[28] = biological target: CaLsb1
How it was run: as §1

[29] = biological target: CaLsb4
How it was run: as §1

[30] = biological target: CaMyo5
How it was run: as §1

[31] = biological target: CaNbp2
How it was run: as §1

[32] = biological target: CaRvs167
How it was run: as §1

[33] = biological target: CaRvs167-3
How it was run: as §1

[34] = biological target: CaSho1
How it was run: as §1

[35] = biological target: CaSla1-D1-D2
How it was run: as §1

[36] = biological target: CaSla1-D3
How it was run: as §1

[37] = biological target: ScAbp1
How it was run: as §1

[38] = biological target: ScBbc1
How it was run: as §1

[39] = biological target: ScBem1-D1
How it was run: as §1

[40] = biological target: ScBzz1-D1
How it was run: as §1

[41] = biological target: ScBzz1-D2
How it was run: as §1

[42] = biological target: ScCyk3
How it was run: as §1

[43] = biological target: ScFus1
How it was run: as §1

[44] = biological target: ScHof1
How it was run: as §1

[45] = biological target: ScHse1
How it was run: as §1

[46] = biological target: ScLsb1
How it was run: as §1

[47] = biological target: ScLsb2
How it was run: as §1

[48] = biological target: ScLsb3
How it was run: as §1

[49] = biological target: ScLsb4
How it was run: as §1

[50] = biological target: ScMyo3
How it was run: as §1

[51] = biological target: ScMyo5
How it was run: as §1

[52] = biological target: ScNbp2
How it was run: as §1

[53] = biological target: ScPex13
How it was run: as §1

[54] = biological target: ScRvs167
How it was run: as §1

[55] = biological target: ScSho1
How it was run: as §1

[56] = biological target: ScSla1-D1-D2
How it was run: as §1

[57] = biological target: ScSla1-D3
How it was run: as §1

[58] = biological target: SpAbp1-D1
How it was run: as §1

[59] = biological target: SpBbc1
How it was run: as §1

[60] = biological target: SpBzz1-D1
How it was run: as §1

[61] = biological target: SpBzz1-D2
How it was run: as §1

[62] = biological target: SpCyk3
How it was run: as §1

[63] = biological target: SpHof1
How it was run: as §1

[64] = biological target: SpHof1-2
How it was run: as §1

[65] = biological target: SpHof1-3
How it was run: as §1

[66] = biological target: SpHse1
How it was run: as §1

[67] = biological target: SpLsb1
How it was run: as §1

[68] = biological target: SpLsb4
How it was run: as §1

[69] = biological target: SpMyo1
How it was run: as §1

[70] = biological target: SpNbp2
How it was run: as §1

[71] = biological target: SpPex13
How it was run: as §1

[72] = biological target: SpRvs167
How it was run: as §1

[73] = biological target: SpSla1-D1-D2
How it was run: as §1

[74] = biological target: SpSla1-D3
How it was run: as §1

B1: unnamed (peptide)
chain: VYTRTAFQIPGDDKI
SPOT peptide array binding signal intensity [1]: ≤ 0 | SPOT peptide array binding signal intensity [2]: ≤ 0 | SPOT peptide array binding signal intensity [3]: ≤ 0 | SPOT peptide array binding signal intensity [4]: 29 | SPOT peptide array binding signal intensity [5]: 20 | SPOT peptide array binding signal intensity [6]: 0.5 | SPOT peptide array binding signal intensity [7]: ≤ 0 | SPOT peptide array binding signal intensity [8]: 10 | SPOT peptide array binding signal intensity [9]: ≤ 0 | SPOT peptide array binding signal intensity [10]: 474 | SPOT peptide array binding signal intensity [11]: ≤ 0 | SPOT peptide array binding signal intensity [12]: ≤ 0 | SPOT peptide array binding signal intensity [13]: ≤ 0 | SPOT peptide array binding signal intensity [14]: 0.333 | SPOT peptide array binding signal intensity [15]: ≤ 0 | SPOT peptide array binding signal intensity [16]: ≤ 0 | SPOT peptide array binding signal intensity [17]: ≤ 0 | SPOT peptide array binding signal intensity [18]: ≤ 0 | SPOT peptide array binding signal intensity [19]: ≤ 0 | SPOT peptide array binding signal intensity [20]: 3 | SPOT peptide array binding signal intensity [21]: ≤ 0 | SPOT peptide array binding signal intensity [22]: 83.5 | SPOT peptide array binding signal intensity [23]: 26 | SPOT peptide array binding signal intensity [24]: ≤ 0 | SPOT peptide array binding signal intensity [25]: ≤ 0 | SPOT peptide array binding signal intensity [26]: ≤ 0 | SPOT peptide array binding signal intensity [27]: ≤ 0 | SPOT peptide array binding signal intensity [28]: 184 | SPOT peptide array binding signal intensity [29]: ≤ 0 | SPOT peptide array binding signal intensity [30]: ≤ 0 | SPOT peptide array binding signal intensity [31]: ≤ 0 | SPOT peptide array binding signal intensity [32]: 0.833 | SPOT peptide array binding signal intensity [33]: 3.25 | SPOT peptide array binding signal intensity [34]: ≤ 0 | SPOT peptide array binding signal intensity [35]: ≤ 0 | SPOT peptide array binding signal intensity [36]: 0.5 | SPOT peptide array binding signal intensity [37]: ≤ 0 | SPOT peptide array binding signal intensity [38]: ≤ 0 | SPOT peptide array binding signal intensity [39]: 8 | SPOT peptide array binding signal intensity [40]: 17.5 | SPOT peptide array binding signal intensity [41]: 22.5 | SPOT peptide array binding signal intensity [42]: ≤ 0 | SPOT peptide array binding signal intensity [43]: ≤ 0 | SPOT peptide array binding signal intensity [44]: ≤ 0 | SPOT peptide array binding signal intensity [45]: ≤ 0 | SPOT peptide array binding signal intensity [46]: 601 | SPOT peptide array binding signal intensity [47]: 895 | SPOT peptide array binding signal intensity [48]: ≤ 0 | SPOT peptide array binding signal intensity [49]: ≤ 0 | SPOT peptide array binding signal intensity [50]: 0.5 | SPOT peptide array binding signal intensity [51]: ≤ 0 | SPOT peptide array binding signal intensity [52]: ≤ 0 | SPOT peptide array binding signal intensity [53]: ≤ 0 | SPOT peptide array binding signal intensity [54]: 1.83 | SPOT peptide array binding signal intensity [55]: ≤ 0 | SPOT peptide array binding signal intensity [56]: ≤ 0 | SPOT peptide array binding signal intensity [57]: 10.5 | SPOT peptide array binding signal intensity [58]: 1 | SPOT peptide array binding signal intensity [59]: ≤ 0 | SPOT peptide array binding signal intensity [60]: 75.5 | SPOT peptide array binding signal intensity [61]: ≤ 0 | SPOT peptide array binding signal intensity [62]: ≤ 0 | SPOT peptide array binding signal intensity [63]: ≤ 0 | SPOT peptide array binding signal intensity [64]: ≤ 0 | SPOT peptide array binding signal intensity [65]: ≤ 0 | SPOT peptide array binding signal intensity [66]: ≤ 0 | SPOT peptide array binding signal intensity [67]: 68.5 | SPOT peptide array binding signal intensity [68]: ≤ 0 | SPOT peptide array binding signal intensity [69]: 3.5 | SPOT peptide array binding signal intensity [70]: 7 | SPOT peptide array binding signal intensity [71]: ≤ 0 | SPOT peptide array binding signal intensity [72]: 0.333 | SPOT peptide array binding signal intensity [73]: 2 | SPOT peptide array binding signal intensity [74]: ≤ 0
